# Where a name gives a salt, the structure may show the parent alone.
# Test system: A549-CANX-COX4
# Experiment: lowest phenotypically active concentration; higher = less potent
# Conditions: treatment time: 24 h
# In short: (§1)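 Two criteria together defined phenotypic activity: deviation and reproducibility. Deviation meant ≥3 of 4 wells beyond the 95th percentile of Euclidean distances in solvent control wells, and reproducibility meant a median replicate Pearson correlation above the 95th percentile of non-replicates. Wells had been treated for 24 h at 0.3, 1, 3 or 9 µM in fifteen gene-edited A549, HepG2 and WPMY1 reporter lines before live imaging.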
row,Compound,lowest phenotypically active concentration
1,COc1ccc(C[C@H]2NC[C@H](O)[C@H]2OC(C)=O)cc1 [Anisomycin],≤ 0.3 µM
2,Cc1sc2c(c1C)C(c1ccc(Cl)cc1)=N[C@@H](CC(=O)OC(C)(C)C)c1nnc(C)n1-2,≤ 0.3 µM
3,C[C@@]12C(=O)OC(=O)[C@]1(C)[C@H]1CC[C@@H]2O1 [Cantharidin],3 µM
4,COc1cc2c(c(OC)c1OC)-c1ccc(OC)c(=O)cc1[C@@H](NC(C)=O)CC2 [colchicine],≤ 0.3 µM
5,N#CC(C#N)=NNc1cccc(Cl)c1,9 µM
6,CCN1CCN(C(=O)Cc2ccc(Nc3ncc(F)c(Nc4ccc(C(=O)Nc5ccccc5Cl)cc4)n3)cc2)CC1,1 µM
7,O=C(NCCN1CCC2(CC1)C(=O)NCN2c1cccc(F)c1)c1ccc(F)c(F)c1 [ML 298 hydrochloride],9 µM
8,CC(C)(N)Cc1ccccc1 [phentermine],9 µM
9,CCn1cnc2c(Nc3cccc(Cl)c3)nc(N[C@H]3CCCC[C@H]3N)nc21,3 µM
10,CC[C@@H](C(=O)[C@@H](C)[C@@H](O)[C@H](C)[C@@H]1O[C@@H]([C@@H](CC)C(=O)O)CC[C@@H]1C)[C@H]1O[C@]2(C=C[C@@H](O)[C@]3(CC[C@@](C)([C@H]4CC[C@](O)(CC)[C@H](C)O4)O3)O2)[C@H](C)C[C@@H]1C [Salinomycin Sodium],1 µM
11,CN1C[C@H](C(=O)N[C@]2(C)O[C@@]3(O)[C@@H]4CCCN4C(=O)[C@H](Cc4ccccc4)N3C2=O)C=C2c3cccc4[nH]cc(c34)C[C@H]21 [ergotamine],3 µM
12,C[C@H](CCC(=O)O)C[C@H](C)C[C@H](C)C(=O)/C=C(\O)[C@H](C)C[C@H](C)C/C=C/[C@@H](C)[C@@H](O)[C@@H](C)[C@@H](O)C[C@@H]1CC[C@@](C)([C@H]2CC[C@@](C)([C@@H](C)O)O2)O1 [Ionomycin free acid],9 µM
13,N#CC(C#N)=NNc1ccc(OC(F)(F)F)cc1,9 µM
14,COC1=CC(C)=C[C@@H](C)[C@@H](O)[C@@H](C)CC(C)=CC=C[C@H](OC)[C@@H]([C@@H](C)[C@@H](O)[C@H](C)[C@@]2(O)C[C@@H](O)[C@H](C)[C@@H](C(C)C)O2)OC1=O [Bafilomycin A1],9 µM
15,COc1cc([C@@H]2c3cc4c(cc3[C@H](O)[C@H]3COC(=O)[C@H]23)OCO4)cc(OC)c1OC [Podophyllotoxin],≤ 0.3 µM
16,CC[C@]12C=CCN3CC[C@]4(C(=C(C(=O)OC)C1)Nc1ccccc14)[C@@H]32 [Tabersonine dichlorhydrate],9 µM

# Test system: A549-GM130-SQSTM1
# Experiment: as above
# Conditions: treatment time: 24 h
# In short: as §1
row,Compound,lowest phenotypically active concentration
1,COc1cc2c(c(OC)c1OC)-c1ccc(O)c(=O)cc1[C@@H](N)CC2 [Trimethylcolchicinic acid],9 µM
2,C[C@@]1(CO)[C@H](O)CC[C@@]2(C)[C@H]1CC[C@H]1C[C@@H]3C[C@@]12CC[C@]3(O)CO [Aphidicolin],≤ 0.3 µM
3,COC(=O)[C@@]1(O)C[C@H]2O[C@]1(C)n1c3ccccc3c3c4c(c5c6ccccc6n2c5c31)C(=O)NC4,≤ 0.3 µM
4,COc1ccc(N(C(=O)Oc2c(C)cccc2C)c2ccnc(Nc3ccc(N4CCN(C)CC4)cc3)n2)c(OC)c1,1 µM
5,CC[C@@H]1C=CC=CC[C@H](C)[C@@H](O)[C@](C)(O)C(=O)[C@H](C)[C@@H](O)[C@H](C)C(=O)[C@H](C)[C@@H](O)[C@H](C)C=CC(=O)O[C@H]2[C@@H](C)[C@@H](CC1)O[C@@]1(CC[C@@H](C)[C@@H](C[C@H](C)O)O1)[C@@H]2C [Oligomycin A],≤ 0.3 µM
6,CC(C)[C@@]1(NC(=O)[C@@H]2C[C@@H]3c4cccc5[nH]cc(c45)C[C@H]3N(C)C2)O[C@@]2(O)[C@@H]3CCCN3C(=O)[C@H](Cc3ccccc3)N2C1=O [Dihydroergocristine mesylate],9 µM
7,O=c1[nH]c2ccccc2n1C1CCN(CCCC(c2ccc(F)cc2)c2ccc(F)cc2)CC1 [pimozide],9 µM
8,C[C@]12CC[C@H]3[C@@H](CC[C@]4(O)C[C@@H](O)CC[C@]34C=O)[C@@]1(O)CC[C@@H]2C1=CC(=O)OC1 [Strophanthidin],≤ 0.3 µM
9,C=C1[C@@H](O)C2C=CC[C@H](C)C(=O)[C@](C)(O)C=C[C@@H](OC(C)=O)[C@]23C(=O)N[C@H](Cc2ccccc2)[C@@H]3[C@@H]1C (stereo partly specified) [Cytochalasin D],≤ 0.3 µM
10,COc1ccc(C[C@H]2NC[C@H](O)[C@H]2OC(C)=O)cc1 [Anisomycin],≤ 0.3 µM
11,C[C@@H]1CC[C@H]2[C@@H](C)C(=O)O[C@@H]3O[C@@]4(C)CC[C@@H]1[C@]32OO4 [Artemisinin],3 µM
12,O=C1NC(=O)c2c1c1c3ccccc3n3c1c1c2c2ccccc2n1C1CCC3O1,≤ 0.3 µM
13,Cc1sc2c(c1C)C(c1ccc(Cl)cc1)=N[C@@H](CC(=O)OC(C)(C)C)c1nnc(C)n1-2,≤ 0.3 µM
14,CN1C[C@H](C(=O)N[C@]2(C)O[C@@]3(O)[C@@H]4CCCN4C(=O)[C@H](Cc4ccccc4)N3C2=O)C[C@@H]2c3cccc4[nH]cc(c34)C[C@H]21.CN1C[C@H](C(=O)N[C@]2(C)O[C@@]3(O)[C@@H]4CCCN4C(=O)[C@H](Cc4ccccc4)N3C2=O)C[C@@H]2c3cccc4[nH]cc(c34)C[C@H]21 [dihydroergotamine],9 µM
15,C[C@@]12C(=O)OC(=O)[C@]1(C)[C@H]1CC[C@@H]2O1 [Cantharidin],3 µM
16,COc1cc2c(c(OC)c1OC)-c1ccc(OC)c(=O)cc1[C@@H](NC(C)=O)CC2 [colchicine],≤ 0.3 µM
17,N#CC(C#N)=NNc1cccc(Cl)c1,9 µM
18,Cc1c(C(=O)Nc2cccc(C(F)(F)F)c2)cc(-c2ccccc2)n1CCCN1CCOCC1,9 µM
19,CCN1CCN(C(=O)Cc2ccc(Nc3ncc(F)c(Nc4ccc(C(=O)Nc5ccccc5Cl)cc4)n3)cc2)CC1,1 µM
20,CC(C)(C)c1cc(C=C(C#N)C#N)cc(Br)c1O,9 µM
21,O=C(NCCN1CCC2(CC1)C(=O)NCN2c1cccc(F)c1)c1ccc(F)c(F)c1 [ML 298 hydrochloride],9 µM
22,CCn1cnc2c(Nc3cccc(Cl)c3)nc(N[C@H]3CCCC[C@H]3N)nc21,1 µM
23,O=C(Nc1ccncc1)C(=O)c1cn(Cc2ccc(Cl)cc2)c2ccccc12 [Indibulin],≤ 0.3 µM
24,CC[C@@H](C(=O)[C@@H](C)[C@@H](O)[C@H](C)[C@@H]1O[C@@H]([C@@H](CC)C(=O)O)CC[C@@H]1C)[C@H]1O[C@]2(C=C[C@@H](O)[C@]3(CC[C@@](C)([C@H]4CC[C@](O)(CC)[C@H](C)O4)O3)O2)[C@H](C)C[C@@H]1C [Salinomycin Sodium],≤ 0.3 µM
25,CC[C@@H](CO)NC(=O)[C@@H]1C=C2c3cccc4c3c(cn4C)C[C@H]2N(C)C1 [methysergide],9 µM
26,CN1C[C@H](C(=O)N[C@]2(C)O[C@@]3(O)[C@@H]4CCCN4C(=O)[C@H](Cc4ccccc4)N3C2=O)C=C2c3cccc4[nH]cc(c34)C[C@H]21 [ergotamine],3 µM
27,N#CC(C#N)=NNc1ccc(OC(F)(F)F)cc1,3 µM
28,COC1=CC(C)=C[C@@H](C)[C@@H](O)[C@@H](C)CC(C)=CC=C[C@H](OC)[C@@H]([C@@H](C)[C@@H](O)[C@H](C)[C@@]2(O)C[C@@H](O)[C@H](C)[C@@H](C(C)C)O2)OC1=O [Bafilomycin A1],≤ 0.3 µM
29,COc1cc([C@@H]2c3cc4c(cc3[C@H](O)[C@H]3COC(=O)[C@H]23)OCO4)cc(OC)c1OC [Podophyllotoxin],≤ 0.3 µM
30,CC[C@]12C=CCN3CC[C@]4(C(=C(C(=O)OC)C1)Nc1ccccc14)[C@@H]32 [Tabersonine dichlorhydrate],9 µM

# Reference: the supplement of paper PMC7411054
